High-throughput results (PubChem)
ELG1 repair inh: qHTS screen for small molecules that inhibit ELG1-dependent DNA repair in human embryonic kidney (HEK293T) cells expressing luciferase-tagged ELG1; HEK293T ELG1-luciferase reporter, luminescence, 16 h; DNA damage induced by 5-fluorouridine; Potency, µM (series often up to 46.1 µM), for inactives: top-dose activity change, negative = inhibition, hits mostly inhibitors; hit rate 2.3% among 330,000; AID 504467, 2011; also: % is scaled to controls: 0 for no effect and ±100 for the full control effect; nearly all actives have a fitted effect of over 55% in size
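5-Fluorouridine DNA damage + compound/DMSO, 2,000 cells/well, 16 h, 37 °C/5% CO2. ONE-Glo, 30 min RT, luminescence. Readout = decrease in reporter signal.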
KB-V1 MDR tox: qHTS assay for MDR1-selective chemotherapeutics: Primary screen using the drug-selected MDR subline cells KB-V1 | KB-V1 MDR cells viability, CellTiter-Glo, 72 h | Potency, µM (top dose mostly 46.1 µM), usual class: cytotoxic | hit rate 3.4% among 400,000 | AID 1347076, 2019; also: % is scaled to controls: 0 for no effect and ±100 for the full control effect; nearly all actives have a fitted effect of over 60% in size
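Drug-selected KB-V1 cells, grown in DMEM lacking phenol red with 10% FBS, receive compound titrations; after three days at 37 degrees C, surviving cell ATP is quantified by CellTiter-Glo luminescence and responses normalized and curve-fitted.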
KB-3-1 cytotox: qHTS assay for MDR1-selective chemotherapeutics: Primary screen using the parental adenocarcinoma cell KB-3-1 | KB-3-1 viability, CellTiter-Glo ATP luminescence, 72 h | Potency, µM (titrated, usually from 46.1 µM), actives largely listed as cytotoxic | hit rate 1.4% among 400,000 | AID 1347075, 2019; also: % is scaled to controls: 0 for no effect and ±100 for the full control effect; nearly all actives have a fitted effect of over 60% in size
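Here the drug-naive KB-3-1 line serves as comparator for MDR sub-line selectivity; cells received compound titrations, 72 h at 37 °C, then CellTiter-Glo readout.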
MCF10A rereplic: A quantitative high throughput screen for small molecules that induce DNA re-replication in MCF 10a normal breast cells | hit rate 2.9% among 350,000 | MCF 10A DNA re-replication, Hoechst nuclear intensity, 48 h | AID 624296, 2012 | Potency, µM (highest dose often 46.1 µM), for the others: at the top dose activity, positive = re-replication, hits mostly activators; also: % of control where 0% means no effect; nearly all actives have a fitted effect of over 50% in size
SW480 rereplic: A quantitative high throughput screen for small molecules that induce DNA re-replication in SW480 colon adenocarcinoma cells; Potency, µM (top dose mostly 46.1 µM), without a hit: at the top dose re-replication activation, hits mostly activators; SW480 DNA re-replication, Hoechst DNA content imaging, 48 h; hit rate 1.8% among 340,000; also: % of control where 0% means no effect; nearly all actives have a fitted effect of over 55% in size
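Hoechst fluorescence of nuclei (405 nm excitation, 500-530 nm emission) measured by plate-scanning imager after 48 hr compound exposure at 37 C; re-replication scored as increased number of nuclei with elevated intensity.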
An asterisk follows results filed as active; i = inactive; ? = inconclusive; . = not tested or not shown. Most compounds without a hit are left out; they make up all but 8.1% or so of the library. Calls follow the shape of the dose curve; as a rule, active = well fitted curve in the direction sought with a large enough effect; inconclusive = small, poorly fitted or top-dose-only effect, or another doubt; inactive = no such curve, though single readings can be large; an effect the other way counts as inactive or inconclusive. Potency is read from the fitted curve at half-maximal effect.

SMILES	ELG1 repair inh	KB-V1 MDR tox	KB-3-1 cytotox	MCF10A rereplic	SW480 rereplic
O=C(c1c(Cl)nc2sccn12)N(C(=O)c1c(Cl)nc2sccn12)c1ccc(Cl)cn1	?	i	i	-1.6%	0.3%
O=C(CC1(O)C(=O)Nc2cc(Cl)cc(Cl)c21)c1ccccc1O (stereo not drawn)	1.4%	i	i	14.6µM*	?
CCOC(=O)c1c(C)nc2sc(C(=O)Nc3ccc(OC)cc3)c(N)c2c1-c1ccc(OC)cc1	?	4.11µM*	5.8µM*	3.55µM*	?
CCC1=Nc2cc(C(=O)NCCCOC)ccc2Sc2ccccc21	?	0.231µM*	0.82µM*	?	1.3µM*
Cc1cc(C)nc(-n2nc(C)c(Sc3ccc(F)cc3)c2N)n1	?	?	i	3.26µM*	18.4µM*
Cc1sc(C(C2C(=O)CC(C)(C)CC2=O)C2C(=O)CC(C)(C)CC2=O)cc1[N+](=O)[O-]	?	i	i	?	12.8%
Cc1cccc(NC(=S)NNC(=O)c2csc(C(C)C)c2)c1	?	20.6µM*	i	?	-1.8%
Cc1ccc(C)c(S(=O)(=O)N2CCN(C(=O)c3ccc(OCc4c(C)noc4C)cc3)CC2)c1	16.4µM*	?	i	16.9%	-1.1%
CCNC(=O)C1CC(=O)OC12CCCCC2 (stereo not drawn)	2.4%	i	i	8.9%	0.9%
CCOC(=O)c1ccc(N/C=C2/CCCC(C)C2=O)cc1 (stereo not drawn)	?	i	i	1.0%	-2.7%
CCOC(=O)Cn1c(=O)n(C2CCCCC2)c2nc(-c3c(F)cccc3Cl)nc(C(N)=O)c21	.	18.4µM*	?	.	.
c1ccc2c(CCNc3ncnc4nc[nH]c34)cccc2c1	23.1µM*	i	18.4µM*	?	14.8%
C=CCC[C@H](Cc1ccc(F)cc1)C(=O)O[C@H](CNC(=O)[C@@H](CC=C)CC(=O)N(CCO)Cc1ccccc1)c1ccccc1	?	i	i	20.6µM*	?
COc1ccc(CCNC(=O)c2ccc3nc(N4CCCCC4)sc3c2)cc1OC	?	18.4µM*	i	18.2%	-5.1%
CN(Cc1ccco1)Cc1ccc(O)c2ncccc12	?	i	i	11.2%	?
N#CC(C#N)=C1C=CC=CN1/C(=C\c1ccco1)C(=O)c1ccccc1	?	?	?	2.59µM*	?
COc1ccccc1N1CCN(C(=O)CCCC2=NS(=O)(=O)c3ccccc3N2)CC1	-21.8%	i	i	2.0%	0.0%
O=C(CCn1c(=O)[nH]c2ccsc2c1=O)N1CCN(c2cccc(Cl)c2)CC1	-3.8%	i	20.6µM*	?	4.8%
CC(=O)Nc1ccnc(-c2cccnc2)n1	-16.0%	i	i	2.4%	-5.6%
NC(=S)N/N=C/c1ccc(-c2ccc([N+](=O)[O-])cc2)o1	-8.7%	i	i	7.8%	?
COc1ccc(NC(=O)c2c[nH]c(=O)n(-c3ccc(C)c(C)c3)c2=O)c(OC)c1	.	i	i	13.8%	-18.3%
COc1ccc(CNC(=O)c2cnn3c(C)c(Cc4c(F)cccc4Cl)c(C)nc23)cc1	.	i	?	.	.
O=C(NNC(=O)c1cc(-c2ccc(Br)cc2)nc2ccccc12)c1csc(N2CCOCC2)n1	.	i	i	-3.5%	8.8%
C=CCC(Nc1ccccc1)C12C=CC(O1)C(C(=O)OC)=C2C(=O)OC (stereo not drawn)	-6.2%	?	18.4µM*	12.6µM*	?
C/C(=N\Nc1ccc([N+](=O)[O-])cc1)c1ccc(N2CCOCC2)cc1	?	i	i	-1.1%	0.1%
COc1ccccc1C(=O)Nc1ccc(Oc2nnc(-c3ccc(C)cc3)c3ccccc23)cc1	?	i	i	4.2%	3.5%
Cc1nn(C(C)C(=O)N2CCN(c3ccc(Cl)cc3)CC2)c(=O)c2cc3occc3n12 (stereo not drawn)	.	i	?	.	.
O=C1C=CC(=O)N1N(c1ccccc1)c1ccccc1	?	i	i	5.17µM*	?
